Here are results for 24 compounds from PubChem BioAssay (NCI).

This is part of a sample that, as a whole, favours compounds with a hit. Of some 83,000 tested, about 20% had one in any assay.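 Activity criterion: percent growth below 10, measured after cells in 96-well plates were exposed to a single compound concentration for 48 hours.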 Values without a mark were called inactive. Activity calls are given as the source filed them.

Test systems include HT29 colon; SNB-75 CNS; SNB-19 CNS; PC-3 prostate; SK-MEL-5 melanoma; UACC-62 melanoma; LOX IMVI melanoma; SK-MEL-28 melanoma; U251 CNS.
Holding throughout (assay): NCI-60 one-dose screen, 48 h (100 = growth as untreated, 0 = no growth, -100 = all killed)
What all share (conditions): 10 µM unless noted

For the compound `O=c1cc(SCc2ccccc2)nc[nH]1`, the growth is 109% with HT29 colon; 93.7% in the assay on SNB-75 CNS; 107% with SNB-19 CNS; 97.7% in the assay with PC-3 prostate; 113% in the assay with SK-MEL-5 melanoma; 108% with UACC-62 melanoma. Besides, the growth was 107% in the assay on LOX IMVI melanoma and 133% with SK-MEL-28 melanoma.
As to `c1ccc2c(c1)Nc1ccncc1S2`, the growth in the assay with HT29 colon is 90.5%; in the assay with SNB-75 CNS it was 86.3%; with SNB-19 CNS, 107%; in the assay on U251 CNS, 102%; in the assay with PC-3 prostate, 91.2%; in the assay on SK-MEL-5 melanoma, 93.3%. The growth in the assay on UACC-62 melanoma was 96.8%; in the assay on SK-MEL-28 melanoma, 128%.
Turning to `COc1cc(C(=O)/C=C/c2ccc(OCCCCCC[P+](c3ccccc3)(c3ccccc3)c3ccccc3)cc2)cc(OC)c1OC`, the growth in the assay with SNB-75 CNS was -11.1% (active); with SNB-19 CNS, -73.3% (active); in the assay on U251 CNS, -100% (active); with PC-3 prostate it was -54.9% (active); in the assay with SK-MEL-5 melanoma, -100% (active); in the assay on LOX IMVI melanoma, -100% (active). Also, in the assay with SK-MEL-28 melanoma, the growth is -60.4% (active).
As for `CC(=O)N1CCN(c2ccc(OCC3CO[C@](Cn4ccnc4)(c4ccc(Cl)cc4Cl)O3)cc2)CC1` (stereo not given in full), the growth was 80.6% in the assay with HT29 colon; 79.6% in the assay with SNB-75 CNS; 97.2% with SNB-19 CNS; 87.4% in the assay with U251 CNS; 76.5% in the assay with PC-3 prostate; 14.5% in the assay with SK-MEL-5 melanoma. For the same compound, the growth was 57.2% in the assay on UACC-62 melanoma, 91.6% with LOX IMVI melanoma and 106% in the assay with SK-MEL-28 melanoma.
`CCC12CCC[N+]3([O-])CCC4(C(=Nc5ccccc54)C(O)(C(=O)OC)C1)C23` (stereo not given): the growth with HT29 colon is 98.3%; in the assay on SNB-75 CNS it was 92.7%; with U251 CNS, 108%; in the assay with PC-3 prostate it was 87.8%; in the assay on SK-MEL-5 melanoma, 116%; in the assay with UACC-62 melanoma, 103%. The growth in the assay on LOX IMVI melanoma is 100%; in the assay with SK-MEL-28 melanoma, 94.5%.
With `CN1CCN(c2ccc(-c3cc4c(Nc5ccc(F)c(Cl)c5)ncnn4c3)cn2)CC1`, the growth was 72% in the assay on SNB-75 CNS; 96.2% with SNB-19 CNS; 82.5% with U251 CNS; 94.2% in the assay on PC-3 prostate; 100% with SK-MEL-5 melanoma; 106% in the assay with UACC-62 melanoma. The growth in the assay with LOX IMVI melanoma is 85.2%; in the assay with SK-MEL-28 melanoma it was 87.6%.
Consider `COc1cccc2nc3n(c12)C(c1c(F)cccc1F)SC3` (stereo not given), for which the growth was 100% in the assay with HT29 colon; 96% in the assay with SNB-75 CNS; 101% in the assay on SNB-19 CNS; 92.5% in the assay on U251 CNS; 80.6% with PC-3 prostate; 86% with SK-MEL-5 melanoma. The growth with UACC-62 melanoma was 77.5%; in the assay on LOX IMVI melanoma it was 93.1%; in the assay with SK-MEL-28 melanoma, 112%.
Consider `Cc1ccc(-c2nn(C)c(=O)c3noc(-c4ccc(C)cc4)c23)cc1`, for which the growth in the assay with HT29 colon was 9.47% (active); with SNB-75 CNS, -21.4% (active); with SNB-19 CNS, 32.9%; in the assay with U251 CNS it was 27.4%; with PC-3 prostate it was 26.1%; with SK-MEL-5 melanoma it was 21.5%. For the same compound, the figures for the growth in the assay with UACC-62 melanoma, in the assay with LOX IMVI melanoma and in the assay on SK-MEL-28 melanoma were 38.5%, 44.3% and 70.5%, respectively.
Regarding `S=c1nc(-c2ccccc2)oc(=NC2CCCCC2)n1C1CCCCC1`, the growth with HT29 colon was 49.5%; in the assay on SNB-75 CNS it was 68.2%; in the assay on SNB-19 CNS, 28.7%; in the assay on PC-3 prostate, 3.69% (active); in the assay on SK-MEL-5 melanoma it was 66.1%; in the assay on UACC-62 melanoma, 70.9%. In addition, the growth in the assay on LOX IMVI melanoma is 30.1%; in the assay on SK-MEL-28 melanoma, 107%.
As for `CCOC(=O)C1=C(N)Oc2c(sc3c(C)cccc23)C1c1ccc(F)cc1` (stereo not given), the growth in the assay on HT29 colon is 2.47% (active); with SNB-75 CNS, -4.15% (active); in the assay with SNB-19 CNS it was 26.3%; in the assay with U251 CNS, 19.4%; with PC-3 prostate it was 12%; in the assay on SK-MEL-5 melanoma, 16.3%. Also, the growth in the assay with UACC-62 melanoma was 17.4%; in the assay on LOX IMVI melanoma it was 14%; in the assay on SK-MEL-28 melanoma, 56.8%.
`O=c1c2cc(F)cc(Cl)c2sc2c(NCCCNCCO)nc3ccccc3c12`: the growth in the assay on HT29 colon is 3.35% (active); in the assay with SNB-19 CNS, 88.1%; in the assay on U251 CNS, 75.8%; in the assay on PC-3 prostate, 82.7%; in the assay on SK-MEL-5 melanoma it was 98.9%; in the assay on UACC-62 melanoma, 99.9%. The growth in the assay with LOX IMVI melanoma was 66%; with SK-MEL-28 melanoma, 108%.
In the case of `O=C(CCN1C(=O)/C(=C/c2ccc(O)cc2)SC1=S)Nc1ccc(Cl)cc1`, the growth in the assay on HT29 colon was 108%; in the assay on SNB-75 CNS it was 90.4%; with SNB-19 CNS, 89.7%; with U251 CNS, 96.5%; with PC-3 prostate it was 88.1%; with SK-MEL-5 melanoma, 99.2%. Also, the growth with LOX IMVI melanoma was 97.8%; with SK-MEL-28 melanoma, 99.2%.
On to `COc1cc(Nc2nc(NCCN)nc3cc[nH]c(=O)c23)cc(OC)c1`, for which the growth was 73.6% with HT29 colon; 90.3% in the assay with SNB-75 CNS; 102% with SNB-19 CNS; 85.8% with U251 CNS; 113% with PC-3 prostate; 57.2% in the assay with UACC-62 melanoma. The growth with LOX IMVI melanoma is 51.8%; in the assay with SK-MEL-28 melanoma, 102%.
Turning to `CN(C)c1ccc2nc3ccc(=[N+](C)C)c([N+](=O)[O-])c-3sc2c1`, the growth is 59% in the assay on HT29 colon; 56.6% in the assay on SNB-19 CNS; 6.01% (active) with U251 CNS; 4.48% (active) with PC-3 prostate; 19.5% in the assay with SK-MEL-5 melanoma; 34.1% in the assay on UACC-62 melanoma. For the same compound, the growth in the assay with LOX IMVI melanoma was 4.03% (active); in the assay with SK-MEL-28 melanoma it was 57.8%.
On to `Cc1nc2ccccc2c(/C=C/c2ccccc2)c1C(=O)/C=C/c1ccc(C(F)(F)F)cc1`, for which the growth with HT29 colon is 5.76% (active); in the assay on SNB-75 CNS, -5.13% (active); with SNB-19 CNS, -64.9% (active); with U251 CNS, -62.1% (active); with PC-3 prostate, -28% (active); with SK-MEL-5 melanoma, -78.9% (active). The growth is -51.6% (active) with UACC-62 melanoma, -87.4% (active) in the assay with LOX IMVI melanoma and -67% (active) in the assay with SK-MEL-28 melanoma.
Take `COc1cc2cc(Oc3ccc(NC(=O)Nc4ccc(F)c(C(F)(F)F)c4)cc3)c(C)nc2cc1OCCN1CCOCC1`: the growth in the assay with HT29 colon was 8.41% (active); in the assay on SNB-75 CNS it was 51.6%; with SNB-19 CNS, 25.1%; with U251 CNS, 13.6%; in the assay on PC-3 prostate, 5.95% (active); in the assay with SK-MEL-5 melanoma, -37.6% (active). The growth in the assay on UACC-62 melanoma is 33.9%; in the assay on LOX IMVI melanoma it was 12.8%; in the assay with SK-MEL-28 melanoma it was 43.1%.
As for `Cc1cc(O)c(C2=NN(c3ccc(S(N)(=O)=O)cc3)C(c3ccccc3O)C2)cc1Cl` (stereo not given), the growth was -18.4% (active) in the assay with HT29 colon; 41.5% with SNB-75 CNS; 65.4% with SNB-19 CNS; 2.38% (active) with U251 CNS; 9.8% (active) in the assay with PC-3 prostate; 36.8% in the assay on SK-MEL-5 melanoma. In addition, the growth in the assay on UACC-62 melanoma was 21.3%; with SK-MEL-28 melanoma, 53.9%.
Turning to `c1ccc(CO[C@H]2CO[C@H]3[C@@H]2OC[C@@H]3Oc2ccc(Nc3ncnc4ccsc34)cc2)cc1`, the growth with HT29 colon is 81.9%; in the assay with SNB-75 CNS it was 87.5%; with U251 CNS, 81.9%; with PC-3 prostate, 80.3%; in the assay on SK-MEL-5 melanoma, 9.33% (active); in the assay on UACC-62 melanoma it was 59.9%. Besides, the growth with LOX IMVI melanoma is 78.8%; in the assay on SK-MEL-28 melanoma, 88.9%.
In the case of `CC1Cc2ccccc2N1NC(=O)c1ccc(Cl)c(S(N)(=O)=O)c1` (stereo not given), the growth is 99.9% in the assay on HT29 colon; 90.4% in the assay with SNB-75 CNS; 102% with SNB-19 CNS; 100% in the assay with U251 CNS; 88% with PC-3 prostate; 101% in the assay on SK-MEL-5 melanoma. Besides, the growth with UACC-62 melanoma was 99.4%; in the assay on LOX IMVI melanoma, 96.2%; in the assay on SK-MEL-28 melanoma, 104%.
Turning to `Cc1ccc(-c2cnc3sc(C(=O)NCCc4ccccc4)c(C)n23)cc1`, the growth in the assay with HT29 colon was 113%; in the assay with SNB-75 CNS, 79.3%; in the assay on SNB-19 CNS it was 92.1%; with U251 CNS, 95%; in the assay on PC-3 prostate, 81.7%; in the assay with SK-MEL-5 melanoma, 99.7%. The growth in the assay with UACC-62 melanoma is 85.9%; with LOX IMVI melanoma, 84.4%; in the assay on SK-MEL-28 melanoma, 104%.
Consider `COc1ccc(CN2c3ccccc3CCc3ccccc32)cc1F`, for which the growth in the assay on HT29 colon was 1.59% (active); with SNB-75 CNS it was 23.2%; in the assay with U251 CNS, 21.1%; with PC-3 prostate, 24.1%; with SK-MEL-5 melanoma it was 19.8%; in the assay with UACC-62 melanoma it was 24.8%. In addition, the growth in the assay with LOX IMVI melanoma is 50.2%; in the assay with SK-MEL-28 melanoma it was 50.8%.
Take `C#Cc1cccc(NC(=O)c2ccc(NC(=O)C=C)cc2)c1`: the growth in the assay with HT29 colon is 44% [8.25 µM]; in the assay with SNB-75 CNS, 39.4% [8.25 µM]; in the assay with SNB-19 CNS it was 84.5% [8.25 µM]; in the assay with U251 CNS, 80.6% [8.25 µM]; in the assay with PC-3 prostate it was 67.7% [8.25 µM]; in the assay on SK-MEL-5 melanoma it was 97.7% [8.25 µM]. Besides, the figures for the growth in the assay on UACC-62 melanoma, in the assay with LOX IMVI melanoma and with SK-MEL-28 melanoma were 73.9% [8.25 µM], 79.6% [8.25 µM] and 98.2% [8.25 µM], respectively.
As to `COc1nc2ccc(C)cc2cc1-c1nc2c(cnn2-c2ccccc2)c(=O)[nH]1`, the growth in the assay on HT29 colon was 48.3%; in the assay on SNB-75 CNS it was 87.2%; with SNB-19 CNS it was 84%; in the assay with U251 CNS, 82.6%; with PC-3 prostate, 65.9%; with SK-MEL-5 melanoma it was 76.9%. For the same compound, the growth was 60.2% in the assay with UACC-62 melanoma, 70.4% in the assay on LOX IMVI melanoma and 81.9% in the assay with SK-MEL-28 melanoma.
Consider `Cc1nc(/N=C(\N)NC(=O)Nc2cccc(Cl)c2)sc1C`, for which the growth in the assay on HT29 colon is 30.2%; in the assay with SNB-75 CNS, 21.9%; in the assay on SNB-19 CNS, 83.2%; in the assay on U251 CNS it was 83.5%; with PC-3 prostate, 81.5%; with LOX IMVI melanoma, 68.8%. For the same compound, the growth in the assay on SK-MEL-28 melanoma was 69%.
